# Screening data from PubChem.
# Rows were chosen to be rich in hits. Some 17% of all compounds tested hit in one or more screens of this group.
# DT40 TDP1 CPT = qHTS for Inhibitors of human tyrosyl-DNA phosphodiesterase 1 (TDP1): qHTS in cells in presence of CPT; 12% of 420,000 active; Potency, µM (doses to about 46.2 µM), for inactives: at the top dose activity change, negative = growth inhibition, usual class: inhibitors; chicken DT40 Tdp1-/-;hTDP1 cells + 20 nM CPT, ATP luminescence, 48 h; also: % is scaled to controls: 0 for no effect and ±100 for the full control effect; nearly all actives have a fitted effect of over 55% in size
#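 Chicken DT40 Tdp1-/- cells stably complemented with human TDP1 were seeded at 400 cells/well in medium containing 20 nM camptothecin, exposed to pin-transferred compounds, and grown at 37 °C for at least 48 hr. Viability was read as ATP luminescence.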
# TDP1 block = qHTS Assay for Inhibitors of Tyrosyl-DNA Phosphodiesterase (TDP1); Tyrosyl-DNA phosphodiesterase 1 (Homo sapiens), Q9NUW8; recombinant TDP1, AlphaScreen DNA substrate cleavage; Potency, µM (titrated, usually from 130 µM), for inactives: at the top dose activity change, negative = inhibition, most hits filed as inhibitors; 0.28% of 350,000 active; AID 485290, 2010; also: % is scaled to controls: 0 for no effect and ±100 for the full control effect; nearly all actives have a fitted effect of over 40% in size
# Target sequence (Q9NUW8 whole entry, looked up): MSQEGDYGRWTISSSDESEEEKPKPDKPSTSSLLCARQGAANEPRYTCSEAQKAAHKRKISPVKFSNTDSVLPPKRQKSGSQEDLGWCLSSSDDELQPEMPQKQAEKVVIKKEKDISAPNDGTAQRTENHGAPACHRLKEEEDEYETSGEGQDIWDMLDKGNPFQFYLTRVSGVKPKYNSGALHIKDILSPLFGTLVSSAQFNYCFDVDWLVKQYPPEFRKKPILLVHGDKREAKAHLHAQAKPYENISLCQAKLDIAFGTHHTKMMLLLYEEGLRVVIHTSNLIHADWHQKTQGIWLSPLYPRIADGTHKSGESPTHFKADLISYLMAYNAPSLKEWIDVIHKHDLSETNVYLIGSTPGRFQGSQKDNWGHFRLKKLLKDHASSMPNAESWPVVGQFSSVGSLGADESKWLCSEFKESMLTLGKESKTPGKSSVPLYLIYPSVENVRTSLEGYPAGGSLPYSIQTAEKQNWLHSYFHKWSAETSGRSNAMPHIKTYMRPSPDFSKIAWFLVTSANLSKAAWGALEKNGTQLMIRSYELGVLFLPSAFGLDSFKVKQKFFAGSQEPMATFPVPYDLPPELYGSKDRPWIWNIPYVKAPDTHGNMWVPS
#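 E. coli-derived human Tdp1, 1 nM final. Cpd preinc 15 min RT; substrate 15 nM final, 5 min RT; AS bead mix 10 ug/ml final, 10 min RT. Signal loss = tyrosine-FITC cleavage. No-enzyme wells = max signal.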
# TDP1 cell noCPT = qHTS for Inhibitors of human tyrosyl-DNA phosphodiesterase 1 (TDP1): qHTS in cells in absence of CPT. DT40 Tdp1-/- hTDP1 cells, no CPT, ATP luminescence, 48 h. Potency, µM (top dose mostly 46.2 µM), without a hit: at the highest dose activity change, negative = growth inhibition, usual class: inhibitors. 15% of 420,000 active; also: % is scaled to controls: 0 for no effect and ±100 for the full control effect; nearly all actives have a fitted effect of over 55% in size
#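 Cells were dispensed at 400 per well, compounds added by pin tool, plates incubated ≥48 hr at 37 °C, then CellTiter-Glo added for 30 min at room temperature before luminescence reading. Line: DT40 Tdp1-/- complemented with hTDP1; camptothecin omitted.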
# ClpP mod = qHTS Assay for Activators of ClpP; ATP-dependent Clp protease proteolytic subunit (Bacillus subtilis (strain 168)), P80244; purified B. subtilis ClpP, FRET peptide cleavage, 20 min; Potency, µM (titrated, usually from 57.5 µM), inactives show at the top dose activity change, negative = active; 1.9% of 340,000 active; active = well fitted falling curve with a large enough effect; inconclusive = small, poorly fitted or top-dose-only effect; inactive = no such curve, though single readings can be large or run the other way; also: the source files actives as falling curves though it sought activators and does not explain the sign; nearly all actives have a fitted effect of over 65% in size
#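 Purified B. subtilis ClpP, 10 microg/mL final in Tris/HCl pH8 with KCl, BSA, glycerol and Tween-20, cleaved an Abz/nitrotyrosine-quenched decapeptide. Fluorescence (ex 320, em 430) was read at 0 and 20 min at room temperature. Delta was normalized to 5.8 microM ADEP and DMSO/no-enzyme controls.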
# The depositor's hits bear a star; ? = inconclusive; . = no result shown; [ ] = dose if it differs, or a comment. Unless noted, calls follow the shape of the dose curve; as a rule, active = well fitted curve in the direction sought with a large enough effect; inconclusive = small, poorly fitted or top-dose-only effect, or another doubt; inactive = no such curve, though single readings can be large; an effect the other way counts as inactive or inconclusive. Potency is read from the fitted curve at half-maximal effect.
SMILES,DT40 TDP1 CPT,TDP1 block,TDP1 cell noCPT,ClpP mod
COc1cccc([C@@H]2Oc3ccc(Br)cc3[C@H](O)[C@H]2O)c1,.,6.9%,.,.
COC(=O)[C@@H]1CC[C@H](C)[C@@H](c2ccc(C)cc2)N1C(=O)c1ccc(/C=N\O[C@@H]2O[C@H](COC(C)=O)[C@H](OC(C)=O)[C@H](OC(C)=O)[C@H]2OC(C)=O)cc1,.,7.9%[21 µM],.,.
O=C(N/N=C/c1c(O)n(Cc2ccccc2)c(=O)c2ccccc12)c1cccnc1,?,13.3%,9.2µM*,.
Cc1nn(C(=O)c2ccccc2F)c(C)c1S(=O)(=O)N1CCCCCC1,-0.4%,-5.3%,-15.1%,0.5%
CCC(C(=O)OCC(=O)Nc1cc(Cl)ccc1Cl)c1ccccc1 (stereo not drawn),-23.4%,0.0%,-24.4%,25.1µM*
CC[C@H](C)[C@H]1O[C@]2(CC[C@@H]1C)C[C@@H]1C[C@@H](CC=C(C)[C@@H](O[C@H]3C[C@H](OC)[C@@H](O[C@H]4C[C@H](OC)[C@@H](O)[C@H](C)O4)[C@H](C)O3)[C@@H](C)C=CC=C3CO[C@@H]4[C@H](O)C(C)=C[C@@H](C(=O)O1)[C@]34O)O2,3.66µM*,.,3.66µM*,-12.2%
CCCOc1ccc(C(F)(F)F)cc1NC(=O)c1cc(C)on1,-5.6%,-0.4%,6.8%,3.8%
O=C(C1=C[C@H](c2ccc3c(c2)OCO3)C[C@H](OCCCCO)O1)N1CCN(Cc2ccccc2)CC1,?,2.6%,?,0.8%
COc1ccc([C@H]2CC(=O)C=C(c3cccc(Br)c3)C2)cc1OC,?,4.3%,13µM*,-2.2%
COc1ccc(NS(=O)(=O)c2ccc3c(c2)n(C)c(=O)n3C)cc1,-29.3%,5.1%,-8.5%,0.7%
CS(=O)(=O)c1nc(-c2ccccc2)cc(-c2ccccc2)c1C#N,1.46µM*,-1.5%,2.91µM*,?
O=C(NCC1CCCO1)c1ccc2c(c1)N(Cc1ccc(Cl)cc1)CCS2 (stereo not drawn),?,.,23.1µM*,3.9%
Clc1ccc(-c2csc(N/N=C\c3cccnc3)n2)cc1,?,2.7%,14.6µM*,1.9%
CC(=O)Nc1cc(=O)c2cccnc2[nH]1,33.1%,.,3.5%,.
COC(=O)[C@]12CCCCC=C1N(Cc1ccccc1)C(=O)[C@H](CC(=O)NCc1ccccc1)C2,?,.,?,-4.4%
Cc1cccc(NC(=O)COC(=O)c2ccccn2)c1,3.6%,11.2%,2.5%,.
Cc1nnc(SCC(=O)Nc2cc(-c3cc(C)c(C)cc3C)nn2-c2ccccc2)s1,20.6µM*,3.2%,11.6µM*,-0.1%
COc1cc2c(cc1OC)CN(C(=O)c1nn(Cc3ccccc3)c(=O)c3ccccc13)CC2,?,5.0%,16.4µM*,-2.8%
Cc1ccc(S(=O)(=O)N2CCSC2c2ccco2)cc1 (stereo not drawn),1.1%,1.0%,18.4µM*,-0.6%
CN1CCN(CCCC(=O)c2ccc(F)cc2)CC1,-3.3%,4.2%,16.6%,0.8%
CCc1nnc(NC(=O)c2nc(S(C)(=O)=O)ncc2Cl)s1,5.8µM*,9.8%,9.2µM*,0.1%
c1ccc(CN2CCN(c3nc(-c4ccccn4)nc4ccccc34)CC2)cc1,-4.9%,12.9%,2.3%,-0.8%
COc1cc2c(cc1O)C(CSC)Cc1cc3c(cc1N(C)CC2)OCO3 (stereo not drawn),?,.,?,-18.6%
O=c1c(-c2cc(F)cc(F)c2)nc2cnc(N3CCOCC3)nc2n1-c1ccccc1,4.8%,.,-5.4%,.
CCC(C)(C)NC(=O)c1ccc2c(c1)N(CC(=O)N1CCCC1)C(=O)C(C)(C)O2,2.1%,.,10.8%,0.2%
SMILES,DT40 TDP1 CPT,TDP1 block,TDP1 cell noCPT,ClpP mod
COc1ccc(OC)c(NC(=O)c2ccc(CN3CCc4ccccc4C3)cc2)c1,?,.,?,-2.6%
CN(CCCNC(=O)Cn1c(=O)c2cccn2c2ccccc21)Cc1ccccc1,-11.1%,0.1%,5.1%,-9.2%
CCN(Cc1ccccc1)C(=O)C1CCC(CNS(=O)(=O)c2ccc3c(c2)CCCC(=O)N3)CC1 (stereo not drawn),?,7.9%,16.4µM*,1.0%
O=C(Nc1ccc(Nc2ccccc2)cc1)c1ccc(F)cc1,?,.,20.6µM*,-1.7%
COc1cccc(OCc2cc(C3Nc4ccccc4C(=O)N3c3ccccc3)ccc2OC)c1 (stereo not drawn),10µM*,0.7%,12.6µM*,4.0%
Cc1ccc(-c2nc3c(C)cc(Br)cn3c2Cc2ccsc2)cc1,18.4µM*,.,?,2.6%
CC(C)(C)OC(=O)C[C@@H]1C/C=C\C[C@H](CC(=O)N(CCO)Cc2ccccc2)C(=O)NCCOC1=O,-25.8%,0.4%,-24.4%,0.0%
COc1ccccc1N1CCN(C(=O)C2CCCN(c3ncnc4c3nc3n4CCCCC3)C2)CC1 (stereo not drawn),14.6µM*,5.7%,16.4µM*,-0.5%
O=C(Nc1ccc(Cl)cc1Cl)[C@@H]1CC=C[C@@H]2CCN(Cc3ccccc3)C(=O)[C@@H]21,10µM*,.,?,0.5%
CC(C)C[C@@H](COc1ccccc1)N1CCN(Cc2ccccc2)CCC1=O,?,.,?,1.1%
CCc1nn2c(-c3ccccc3OC)ccnc2c1-c1ccccc1,?,-7.1%,20.6µM*,-0.7%
O=C(COC(=O)c1ncc(Cl)c(Cl)c1Cl)NC(=O)NCc1ccccc1,?,7.4%,?,.
O=c1cc(C(F)(F)F)[nH]c2c(C(F)(F)F)cccc12,18.4µM*,-1.3%,16.4µM*,4.4%
O=C(CN1CCN(Cc2ccccc2)CC1)Nc1cccc(S(=O)(=O)N2CCCCCC2)c1,?,-2.3%,?,.
Cc1cc2nc(-c3ccccc3)c(Cc3cccc(F)c3)n2c(C)c1Br,?,.,16.4µM*,-0.3%
CCc1ccc2occ(CC(=O)Nc3nnc(C)s3)c2c1,-5.7%,8.6%,-24.4%,0.2%
Cc1cc(N2CCN(C(C(=O)NC3CCCC3)c3ccco3)CC2)c2ccccc2n1 (stereo not drawn),20.6µM*,.,23.1µM*,-2.8%
Cc1ccc(-c2csc(N3CCC(C(N)=O)(N4CCCCC4)CC3)n2)cc1,?,-7.8%,20.6µM*,2.3%
O=C(Cn1c(=O)sc2ccc(Cl)cc21)N1CCN(CCO)CC1,-11.5%,.,-12.0%,.
Cc1ccc(NC(=O)N2CCN(c3nnc(C)c4c(C)n(-c5ccccc5)nc34)CC2)c(Cl)c1,-14.6%,7.1%,-20.9%,-8.7%
CC1=CC(C)C2(COC(=O)Nc3ccccc3)COC(C)C1C2C (stereo not drawn),2.3%,0.0%,?,.
O=C1[C@H]2[C@H](C=CC[C@H]2C(=O)N2CCN(c3ccccc3)CC2)CCN1Cc1ccc(Cl)c(Cl)c1,16.4µM*,.,18.4µM*,-3.3%
